The record followed here is PubChem BioAssay AID1259343 (VanderVen Lab, College of Veterinary Medicine, Cornell …, 2017).

About 2,900 (47%) of roughly 6,200 compounds were called active. The set was probably picked from earlier hits. The list shows a part of the results. Unmarked numbers belong to inactive results. Cut-off read from the data, not from the text of the source: active = inhibition above about 50%; inactive = the rest.

The test in a line: Mycobacterium tuberculosis growth inhibition, primary screen (AID 1259343). The settings on record: inhibition: at 10 µM, stronger effect = higher value; outcome: 10 uM.
The inhibition is the drop in the measured response relative to a control, in per cent. For the compound `CN(Cc1ccc2ccccc2c1)C(=O)COc1ccccc1F`, the inhibition is 38.5%.

As for `CCOc1ccc(N2C(=O)C3N=NN(Cc4cccc(C)c4)C3C2=O)cc1` (configuration not stated), the inhibition was 78.4% (active).

Regarding `O=C(NCC1CCC2(CC1)OCCO2)c1ccc(Cl)cc1F`, the inhibition was -19.8%.

`Cc1ncc(-c2ccc(NC(=O)C3CC3C)cc2)o1` (configuration not stated): the inhibition was 94.6% (active).

Take `Cc1ccc(N2C(=O)N(CCOc3cccc(Br)c3)C(=O)C2C)cc1` (configuration not stated): the inhibition was 27.6%.

In the case of `Cc1ccc(-c2nc(SCc3ncc(C(C)C)o3)n[nH]2)cc1`, the inhibition is 11.4%.

Consider `COc1cccc(OC)c1OCCCOc1ccc(C)cc1Br`, for which the inhibition is 87.8% (active).

`CCCc1cc(=O)[nH]c(-n2nc(C)cc2NC(=O)c2cc(C(F)(F)F)cc(C(F)(F)F)c2)n1`: the inhibition is 13.6%.

For `Cc1noc(CN(C)C(=O)c2cc(C(C)C)no2)n1`, the inhibition was -37.1%.

Take `CCCCSC1=C(C#N)C(=O)NC(C)S1` (configuration not stated): the inhibition is 27.6%.

In the case of `S=c1nc(-c2ccc(Br)cc2)[nH][nH]1`, the inhibition was -31.4%.

As for `CN(Cc1ccccc1)C(=O)c1ccc(Nc2nc(C(N)COCc3ccccc3)cs2)nc1` (configuration not stated), the inhibition is 97.6% (active).

`CC(=O)Nc1ccc(-c2csc(NC(=O)C3Cc4ccccc4O3)n2)c(F)c1` (configuration not stated): the inhibition was 16.7%.

On to `CC1CCN(S(=O)(=O)N2CCCC(c3cc4ccccc4[nH]3)C2)CC1` (configuration not stated), for which the inhibition was 73.2% (active).

Take `Cc1ccc(/C=C/c2nc3scc(CC(C)C)c3c(=O)[nH]2)s1`: the inhibition is -12.6%.

On to `CCOc1cccc(OCCCOc2ccc(Cl)cc2C)c1`, for which the inhibition was 82.3% (active).

Consider `CNC(=O)c1sc(N2CCN(c3ccccc3F)CC2)nc1C`, for which the inhibition was 33.2%.

`CN(C)c1ccc(-c2nc3c(C(=O)NNc4cccc(Cl)c4)cccc3[nH]2)cc1`: the inhibition is 85.1% (active).

On to `COc1ccccc1C(=O)Nc1nnc(CC(C)C)s1`, for which the inhibition was 21.6%.

For `COc1ccc(OCCN2CCN(c3ccc([N+](=O)[O-])cc3)CC2)cc1`, the inhibition was 90.8% (active).

Take `c1ccc(CSc2ncnc3c2nnn3Cc2ccccc2)cc1`: the inhibition was -43.1%.

As for `CCOc1cccc(-c2cnc(NC(C)=O)cn2)c1`, the inhibition was 23.7%.

As for `CCc1cc(=O)[nH]c(-n2nc(C)cc2NC(=O)C(c2ccccc2)c2ccccc2)n1`, the inhibition was 100% (active).

With `CC1(C)CC[C@@]2(C(=O)O)C(C1)C1=CCC3[C@@]4(C)CC[C@H](O)C(C)(C)C4CC[C@@]3(C)[C@]1(C)C[C@@H]2O` (some centres not stated), the inhibition is 69.3% (active).

`CC(C)CN(CCC(=O)O)c1nc(-c2ccccc2Cl)nc2ccccc12`: the inhibition was 37.1%.

Consider `COc1ccc(OCCCCOc2ccccc2)cc1`, for which the inhibition is 27.8%.

Consider `Cc1ccc(-c2ccc(SCC(N)=O)nn2)cc1C`, for which the inhibition is 37.8%.

Turning to `Nc1nc(-c2ccccc2Cl)co1`, the inhibition is 12%.

`CC(C)=CCc1c(O)ccc(C(=O)Cc2ccccc2)c1O`: the inhibition is 59.8% (active).

`CCc1cnc(N2CC[C@@H](c3ccc4ccccc4c3)[C@H](O)C2)nc1`: the inhibition was 86.1% (active).

Turning to `O=c1[nH]c2ccccc2c(O)c1Sc1ccccc1`, the inhibition is 82.5% (active).

In the case of `Cc1nn(-c2ccccc2)c(Cl)c1C(=O)Nc1cccc(C(F)(F)F)c1`, the inhibition was 38.3%.

For the compound `CC(Cc1cccnc1)NCc1nc(Cc2ccccc2F)no1` (configuration not stated), the inhibition is 33.9%.

For the compound `Nc1scc(-c2ccc(Oc3ccccc3)cc2)[n+]1CCCS(=O)(=O)[O-]`, the inhibition is 68.1% (active).

Turning to `CC(C)n1cc(CN2CCC(C(=O)Nc3cccc(-c4cccc(Cl)c4)c3)CC2)cn1`, the inhibition was 46.3%.

For `O=C(NCc1ccccc1)c1coc(Br)c1`, the inhibition is 41.6%.

As to `Brc1ccc(OCCOc2cccc(-n3cnnn3)c2)cc1`, the inhibition was 69.1% (active).

Turning to `CCn1cnnc1CCNS(=O)(=O)NCc1ccccc1`, the inhibition was -1.72%.

Take `Nc1ccc(Oc2ccc(Oc3ccc(N)cc3)cc2)cc1`: the inhibition was 72.7% (active).

In the case of `COc1cc(CNc2ccc3nc(C)sc3c2)ccc1OC(F)F`, the inhibition was 78.4% (active).

`COC(=O)C1=C(C)N(C)C(=O)C12c1ccccc1-c1oc(N)nc12` (configuration not stated): the inhibition is 58.3% (active).

`CCOC(=O)Cn1c(=NC(=O)c2cc(C)no2)sc2cc(Cl)ccc21`: the inhibition was -4.33%.

For the compound `O=C(O)c1cn(Cc2ccccc2)nc1OCc1ccccc1`, the inhibition was 72.7% (active).

In the case of `O=C(Cn1nnc(-c2ccccc2Cl)n1)Nc1ccc(I)cc1`, the inhibition was 32.1%.

For the compound `CC(C)c1nc(CC(=O)N(C)Cc2ccc(C3CC3C)o2)cs1` (configuration not stated), the inhibition is 83.2% (active).

As to `Fc1ccc(-c2csc(SCc3nnc(-c4ccc(F)cc4)o3)n2)cc1`, the inhibition was 69.3% (active).

`CCc1ccc(-c2noc(CSc3nnc(N)s3)n2)cc1`: the inhibition is 12.6%.

Take `Cc1nn(CC(C)C)c2sc(C(=O)NCC3CC3)cc12`: the inhibition is 3.65%.

As to `Oc1cccc(/C=N\Nc2cc(N3CCCC3)nc(N3CCCC3)n2)c1`, the inhibition was 14%.

For `O=C(NCC1CC1)c1cc(-c2ccc(Br)cc2)n[nH]1`, the inhibition is 2.7%.

Turning to `Cc1cccc(C2CC(C(=O)N(C)Cc3ccco3)CN(Cc3cccc(F)c3)C2)c1` (configuration not stated), the inhibition is 54.6% (active).

With `Cc1ccc(-n2c(Cl)c(Cl)nc(Cl)c2=O)cc1`, the inhibition is 102% (active).

As to `Oc1ccc(C=Cc2ccncc2)cc1`, the inhibition is 37.5%.

Turning to `CC(C)c1ccc(NC(=O)C2CCS(=O)(=O)C2)cc1` (configuration not stated), the inhibition is 75.6% (active).

In the case of `O=C(NC1(c2ccccc2)CC1)c1cc(COc2cccc(C(F)(F)F)c2)on1`, the inhibition is 88.1% (active).

Turning to `CC(C)NS(=O)(=O)CCCOc1ccc2c(c1)OCO2`, the inhibition is 50.3% (active).

As for `Cc1nnc(NC(=O)C(C)SC(F)(F)F)s1` (configuration not stated), the inhibition was 91.5% (active).

With `CC(C)(C)c1ccc(Cn2cnc([N+](=O)[O-])n2)cc1`, the inhibition was 65.2% (active).

With `Cc1cc(=O)[nH]c(-n2nc(C)cc2NC(=O)c2ccccc2C)n1`, the inhibition was 101% (active).

As for `CCN=c1scc(-c2ccc(F)cc2)n1N=Cc1ccc2c(c1)OCCO2`, the inhibition is 4%.

On to `CCC(=O)N(c1nnc(SCC(=O)c2cc(C)n(-c3cc(C)on3)c2C)s1)C1CC1`, for which the inhibition is 72.7% (active).

With `O=S(=O)(Cc1ccccc1)c1nnnn1-c1ccccc1`, the inhibition was 101% (active).

For the compound `CC(=O)N[C@@H]1C[C@H](Cc2ccccc2)O[C@H](c2ccc(Cl)cc2)C1`, the inhibition is 61% (active).

For the compound `COc1ccc(-c2c(O)c3c(OC)c4c(cc3oc2=O)OC(C)(C)C=C4)cc1`, the inhibition was 63.3% (active).

With `CCOC(=O)CSc1ncnc2c1nnn2Cc1ccc(F)cc1`, the inhibition was -18.2%.

For the compound `Nc1nnc(Sc2ncc([N+](=O)[O-])s2)s1`, the inhibition was 102% (active).

For `CC(C)(C)N=C1NN=C(c2c[nH]c3ccccc23)CS1`, the inhibition is -10%.

`Cc1csc(C(C#N)=Cc2cccc(O)c2)n1`: the inhibition is 88.7% (active).

As to `CCCCCCSC1=C(C#N)C2(CCCC2)C(C#N)C(=O)N1` (configuration not stated), the inhibition entry is “inactive”.

For `CCC(C)NC(=O)Cc1csc(SCc2ccc(C)cc2)n1` (configuration not stated), the inhibition is -14.8%.

Consider `O=C(Nc1ccc(-n2cccc2)cc1)C1=CN2CCN(Cc3cscn3)C(=O)N=C2O1`, for which the inhibition was 4.33%.

Consider `Cc1[nH]n2c(=O)cc(C(C)C)nc2c1-c1ccccc1`, for which the inhibition is 100% (active).

`C=CCNCC(=O)N(Cc1ccccc1)Cc1ccc(C)s1`: the inhibition was 21.1%.

For the compound `Cc1ccc(C)c2c(C)c(C(=O)NCC3(C)CCCO3)oc12` (configuration not stated), the inhibition was 38.4%.

Turning to `O=C(c1ccc(-c2ccccc2)cc1)C1CCCN(C(=O)CSc2ncccn2)C1` (configuration not stated), the inhibition was 9.54%.

Take `O=S(=O)(Nc1nc2c(F)cc(F)cc2s1)c1ccc(F)cc1F`: the inhibition is 73.8% (active).

On to `N#Cc1ccc(NCc2cc(Br)ccc2F)cc1`, for which the inhibition was 88.5% (active).

With `CCN(C(=O)c1cc(C)c(-c2ccc(F)cc2)s1)C1CCC1`, the inhibition is 24.1%.

For the compound `CC/C=C(/C)C(=O)Nc1ccc(-n2nccn2)cc1`, the inhibition is 96.5% (active).

On to `COc1ccc(/C=C2\C=C(c3ccccc3)N(c3ccc4ccccc4c3)C2=O)cc1`, for which the inhibition is 74.9% (active).

With `O=[N+]([O-])c1ccc(C(O)CNC(=S)NCc2ccc3c(c2)OCO3)cc1` (configuration not stated), the inhibition was 89.8% (active).

As to `Clc1ccc(OCCOCCOc2ccc(Cl)cc2)cc1`, the inhibition was 21.3%.

Regarding `COc1ccc(-c2c(C)nn3c(NCCc4ccccc4)cc(C)nc23)cc1OC`, the inhibition was 65.5% (active).

In the case of `C=C1/C(=N\OC(=O)Nc2ccc(C)cc2)CC2CC1C2(C)C` (configuration not stated), the inhibition was 86.8% (active).

As to `O=c1cc(-c2c(F)c(F)c(F)c(F)c2F)oc2c(F)c(F)c(F)c(F)c12`, the inhibition is 100% (active).

With `Nc1c(C(=O)CCC(=O)O)oc2ccc(Cl)cc12`, the inhibition was 20.1%.

In the case of `Cc1cc(Br)c(NC(=O)CN(C)Cc2nc3ccccc3s2)c(Br)c1`, the inhibition was 84.4% (active).

On to `O=S(=O)(N1CCN(c2ccccc2)CC1)C(F)(F)C(F)(F)C(F)(F)C(F)(F)F`, for which the inhibition is 21.4%.

Regarding `N#Cc1cccc(NC(=O)c2cc(Cl)c3c(c2)OCCCO3)c1`, the inhibition is 56.4% (active).

Consider `COc1cc(C(CC(=O)c2ccc(Cl)cc2)SCCO)cc(OC)c1OC` (configuration not stated), for which the inhibition is 7.8%.

Consider `O=C1OC(c2ccccc2)OC(=O)C1=Cc1ccc(OCc2ccc3c(c2)OCO3)cc1` (configuration not stated), for which the inhibition was 84.2% (active).

Take `Oc1ccccc1CN1CCCC(Nc2cccc(F)c2)C1` (configuration not stated): the inhibition was 72.9% (active).

With `CSc1nsc(SCC2=NNC(=O)c3ccccc3O2)n1`, the inhibition is 101% (active).

For `Cc1ccc(CSc2nc(CC(=O)NC(C)C)cs2)cc1`, the inhibition is 69.6% (active).

As to `Cc1nc(NCc2ccco2)c2c3c(sc2n1)CCCC3`, the inhibition is 59.1% (active).

Consider `O=C(CCl)N1CCCc2cc([N+](=O)[O-])ccc21`, for which the inhibition is 102% (active).

`Fc1ccc(Br)cc1C1Nc2cccc3cccc(c23)N1`: the inhibition was 14.4%.

`c1ccc(Cc2nnc(SCc3cccc4ccccc34)o2)cc1`: the inhibition is 4.35%.

In the case of `CC(C)CC1=NN(C(=O)c2cccc(Br)c2)C(O)(C(F)(F)F)C1` (configuration not stated), the inhibition is 23%.

`CCCCSc1n[nH]c(=S)s1`: the inhibition is -27%.

Regarding `CCCCCCNC(N)=S`, the inhibition was 72.8% (active).

In the case of `COc1cccc(OCCCOc2ccc([N+](=O)[O-])cc2)c1`, the inhibition is 27.9%.
